Key:
Conditions in all cases: concentration: 1 μM, replicates: in singlicate; n = 1
AMPK-alpha1 = system: T1, AMPK-alpha1
T1 construct: gene PRKAA1

AMPK-alpha2 = system: T2, AMPK-alpha2
T2 construct: gene PRKAA2

ANKK1 = system: ANKK1
ARK5 = system: T3, ARK5
T3 construct: gene NUAK1

ASK1 = system: T4, ASK1
T4 construct: gene MAP3K5

ASK2 = system: T5, ASK2
T5 construct: gene MAP3K6

AURKA = system: AURKA
AURKB = system: AURKB
AURKC = system: AURKC
AXL = system: AXL
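Further: KINOMEscan kinase panel screen.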

SMILES | %Inh (AMPK-alpha1) | %Inh (AMPK-alpha2) | %Inh (ANKK1) | %Inh (ARK5) | %Inh (ASK1) | %Inh (ASK2) | %Inh (AURKA) | %Inh (AURKB) | %Inh (AURKC) | %Inh (AXL)
c1ccc(-c2ccnc3[nH]ccc23)cc1 [SB-693578] | 0% | 0% | 0% | 20% | 2% | 19% | 17% | 41% | 0% | 0%
CC(=O)c1c(C)c2cnc(Nc3ccn(C)n3)nc2n(C2CCCC2)c1=O | 20% | 0% | 0% | 0% | 0% | 0% | 4% | 0% | 0% | 0%
CNc1nc(-c2ccc3c(N)n[nH]c3c2)cc(N2C[C@@H](C(=O)NC3CCCCC3)OC[C@H]2C)n1 [GSK2375584] | 6% | 0% | 8% | 23% | 12% | 0% | 9% | 16% | 12% | 0%
Cc1ccc(NC(=O)Nc2ccccc2)cc1-c1ccc(C(=O)Nc2ccncc2)cc1 [GSK1398471] | 15% | 11% | 0% | 13% | 10% | 4% | 15% | 0% | 0% | 11%
COc1ccc(Nc2nccc(N3CCC(NC(=O)C(C)c4ccc(Cl)cc4)CC3)n2)cc1 (stereo not drawn) [GSK1379812] | 35% | 11% | 3% | 20% | 0% | 0% | 23% | 4% | 42% | 0%
O=c1cc(N2CCOCC2)nc2n(Cc3cccc(Cl)c3Cl)c3ccccc3n12 [GSK2299009] | 5% | 16% | 6% | 0% | 2% | 0% | 17% | 7% | 46% | 59%
Cc1ccc(NC(=O)Nc2ccc(Cl)cc2)cc1-c1ccc(C(=O)Nc2ccncc2)cc1 [GSK1398472] | 3% | 3% | 12% | 1% | 11% | 0% | 0% | 28% | 10% | 11%
Cc1cnc(N)c(/C=C/c2cncc(C(=O)NCCc3ccc(Cl)cc3Cl)c2)c1.Cl [GSK190937] | 3% | 18% | 3% | 1% | 2% | 0% | 1% |  | 12% | 5%
O=C1NC(=O)C(c2ccc(Cl)cc2)=C1Nc1ccc(O)cc1 [SB-340867] | 0% | 0% | 0% | 0% | 0% | 0% | 0% | 9% | 0% | 18%
CC(C)c1cc(-c2ccc3c(N)n[nH]c3c2)nc(N)n1 [GSK2250882] | 0% | 0% | 8% | 0% | 0% | 7% |  | 18% | 56% | 0%
CNc1nc(-c2ccc3c(N)n[nH]c3c2)cc(N2C[C@@H](C(=O)Nc3ccccc3)CC[C@H]2C)n1 [GSK2298859] | 0% | 0% | 1% | 25% | 0% | 12% | 12% | 16% | 43% | 8%
Fc1ccc(-c2nc[nH]c2-c2ccncc2)cc1 [SB-217360] | 5% | 0% | 0% | 0% | 0% | 0% | 8% | 33% | 0% | 0%
Cc1c(Cn2c(C)c(C)n3c(=O)cc(N4CCOCC4)nc23)cccc1C(F)(F)F [GSK2328680] | 0% | 2% | 0% | 0% | 2% | 0% | 0% | 0% | 0% | 0%
COc1nccc(-c2c(-c3ccc(F)cc3)ncn2CCCN2CCOCC2)n1 [SB-282852] | 77% | 0% | 0% | 0% | 0% | 0% | 23% | 42% | 0% | 0%
Cc1ccccc1Cn1ccn2c(=O)cc(N3CCOCC3)nc12 [GSK2269905] | 0% | 1% | 10% | 5% | 0% | 0% | 0% | 30% | 0% | 9%
CNCc1ccc2nc(NC(=O)c3ccc(C(C)(C)C)cc3)cn2c1 | 0% | 13% | 40% | 0% | 21% | 0% | 8% | 22% | 25% | 15%
CSc1ccc(-c2nc3n(c2-c2ccncc2)CCC3)cc1 [SKF-105561] | 0% | 0% | 0% | 0% | 12% | 17% | 10% | 0% | 0% | 0%

Source: PMC5540273 (PLoS ONE, 2017)
